Assay results as given in PubChem BioAssay (EPA / NIEHS).
The source made the active and inactive calls. Rule for the calls: active = hit-call score of the fitted dose curve at least 0.9, where 1 is the maximum; inactive = score below 0.9.

Assays:
[1] = BSK_3C_SRB: Viability Assessment in the BioMAP Diversity Plus: 3C Assay (AID 2283023); conditions: primary human endothelial cells (HUVEC);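 note: fitted both ways against DMSO so a hit may be signal rise or drop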
Summary of the method: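 Absorbance at 560 nm of sulforhodamine B-stained (0.1%) total protein served as a cytotoxicity readout in human umbilical vein endothelial cells, 24 h after chemical treatment. Signal was fitted bidirectionally relative to DMSO.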

[2] = read-out: Matrix Metallopeptidase 1 (MMP1), MMP1 (gene 4312); experiment: BSK_BE3C_MMP1: BioMAP Diversity Plus: BE3C Assay for Matrix Metallopeptidase 1 (MMP1) Biomarker Activity (AID 2283024); conditions: primary human bronchial epithelial cells; actives raise or lower the signal
Summary of the method: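 MMP1 signal, measured by ELISA after a 24 h chemical exposure of human primary bronchial epithelial cells, is analysed with bidirectional fitting using DMSO as negative control.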

[3] = BSK_3C_Vis: BioMAP Diversity Plus: 3C Assay for Morphology Visualization (AID 2283025); conditions: primary human endothelial cells (HUVEC);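 note: fitted both ways so gain or loss versus DMSO counts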
Summary of the method: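 Morphology read by light microscopy serves as a background control for the multiplexed 3C assay in human umbilical vein endothelial cells, taken 24 h after dosing, with DMSO as the negative control and bidirectional curve fitting.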

[4] = read-out: Pselectin, SELP (gene 6403); experiment: BSK_4H_Pselectin: BioMAP Diversity Plus: 4H Assay for Pselectin Biomarker Activity (AID 2283026); conditions: primary human endothelial cells (HUVEC); actives raise or lower the signal
Summary of the method: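 Endothelial primary cells (human umbilical vein) are dosed, incubated 24 h, and assayed for surface P-selectin by ELISA; responses in either direction are fitted relative to the DMSO negative control.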

[5] = BSK_4H_SRB: Viability Assessment in the BioMAP Diversity Plus: 4H Assay (AID 2283027); conditions: primary human endothelial cells (HUVEC);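 note: cells exposed to compound for 24 h before staining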;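 for AC50: curves fitted both ways versus DMSO so AC50 may be loss or gain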
Summary of the method: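 Cytotoxicity read-out in primary human endothelial cells: after 24 h compound exposure, cells were TCA-fixed (10%), stained with 0.1% SRB and absorbance taken at 560 nm. Values fitted in both directions relative to DMSO.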

[6] = BSK_BE3C_SRB: Viability Assessment in the BioMAP Diversity Plus: BE3C Assay (AID 2283028); conditions: primary human bronchial epithelial cells;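 for AC50: fitted both ways so AC50 may mark signal gain or loss versus DMSO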
Summary of the method: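 Cells (human bronchial epithelial, primary) are treated with chemicals, and after 24 h the parallel cultures are fixed in 10% TCA. These are then stained with 0.1% SRB and read at 560 nm. Gain or loss of signal is fitted relative to DMSO.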

[7] = read-out: Thrombomodulin, THBD (gene 7056); experiment: BSK_3C_Thrombomodulin: BioMAP Diversity Plus: 3C Assay for Thrombomodulin Biomarker Activity (AID 2283029); conditions: primary human endothelial cells (HUVEC); actives raise or lower the signal
Summary of the method: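 Endothelial cells from umbilical vein are dosed with test chemical and incubated 24 h. Thrombomodulin is then quantified by ELISA, with DMSO serving as negative control and activity baseline.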

[8] = read-out: Urokinase-type plasminogen activator receptor (uPAR), PLAUR (gene 5329); experiment: BSK_4H_uPAR: BioMAP Diversity Plus: 4H Assay for Urokinase-type plasminogen activator receptor (uPAR) Biomarker Activity (AID 2283030); conditions: primary human endothelial cells (HUVEC); actives raise or lower the signal
Summary of the method: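 Cell-surface uPAR ELISA signal, measured 24 h after dosing human umbilical vein endothelial cells, was analyzed with bidirectional fitting relative to DMSO. Parallel SRB staining of total protein tracked overt cytotoxicity.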

[9] = read-out: Vascular endothelial growth factor receptor 2 (Homo sapiens) (UniProt P35968); experiment: BSK_4H_VEGFRII: BioMAP Diversity Plus: 4H Assay for Vascular endothelial growth factor receptor 2 (VEGFR2) Biomarker Activity (AID 2283031); conditions: primary human endothelial cells (HUVEC); actives raise or lower the signal;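 for AC50: cell-surface VEGFR2 protein level quantified by ELISA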
Summary of the method: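 ELISA read-out of VEGFRII in primary human umbilical vein endothelium, taken 24 h after chemical treatment. Responses are expressed relative to DMSO, with bidirectional fitting.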

[10] = read-out: Human Leukocyte Antigen - DR isotype (HLADR), HLA-DRA (gene 3122); experiment: BSK_BE3C_HLADR: BioMAP Diversity Plus: BE3C Assay for Human Leukocyte Antigen - DR isotype (HLADR) Biomarker Activity (AID 2283032); conditions: primary human bronchial epithelial cells; actives raise or lower the signal
Summary of the method: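 Chemicals are dosed onto BE3C bronchial epithelial cultures of human origin and left 24 h. HLA-DR is then measured by ELISA, and the endpoint is fitted in both directions using DMSO as the activity baseline.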

[11] = read-out: Vascular cell adhesion molecule 1 (VCAM1), VCAM1 (gene 7412); experiment: BSK_4H_VCAM1: BioMAP Diversity Plus: 4H Assay for Vascular cell adhesion molecule 1 (VCAM1) Biomarker Activity (AID 2283033); conditions: primary human endothelial cells (HUVEC); actives raise or lower the signal
Summary of the method: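 Chemicals are added to primary human umbilical vein endothelial cells. After 24 h, VCAM-1 levels are measured by ELISA. Values come from bidirectional fitting referenced to DMSO.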

[12] = read-out: Interferon-gamma inducible Protein 10 (IP10), CXCL10 (gene 3627); experiment: BSK_BE3C_IP10: BioMAP Diversity Plus: BE3C Assay for Interferon-gamma inducible Protein 10 (IP10) Biomarker Activity (AID 2283034); conditions: primary human bronchial epithelial cells; actives raise or lower the signal
Summary of the method: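 IP-10 quantified by ELISA serves as the endpoint. Cells: primary human bronchial epithelium, read 24 h after compound addition. Activity is derived by bidirectional fitting with DMSO as negative control.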

[13] = read-out: Monokine induced gamma interferon (MIG), CXCL9 (gene 4283); experiment: BSK_BE3C_MIG: BioMAP Diversity Plus: BE3C Assay for Monokine induced gamma interferon (MIG) Biomarker Activity (AID 2283035); conditions: primary human bronchial epithelial cells; actives raise or lower the signal
Summary of the method: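 ELISA quantified MIG after 24 h exposure of primary bronchial epithelial cultures, analysed in both directions relative to DMSO. Cytotoxicity tracked in parallel cultures by sulforhodamine B staining.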

[14] = read-out: Transforming growth factor beta 1 (TGFb1), TGFB1 (gene 7040); experiment: BSK_BE3C_TGFb1: BioMAP Diversity Plus: BE3C Assay for Transforming growth factor beta 1 (TGFb1) Biomarker Activity (AID 2283036); conditions: primary human bronchial epithelial cells; actives raise or lower the signal
Summary of the method: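 Bronchial epithelial primary cells are treated with test chemical, then TGF-b1 is quantified by ELISA after 24 hours. Values derive from bidirectional fitting against DMSO, with cytotoxicity checked by SRB staining in parallel cultures.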

[15] = read-out: Plasminogen activator inhibitor-1 (PAI1), SERPINE1 (gene 5054); experiment: BSK_BE3C_PAI1: BioMAP Diversity Plus: BE3C Assay for Plasminogen activator inhibitor-1 (PAI1) Biomarker Activity (AID 2283037); conditions: primary human bronchial epithelial cells; actives raise or lower the signal
Summary of the method: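 Values derive from bidirectional fitting against DMSO baseline of PAI-1 levels, measured by ELISA in human bronchial epithelial cells 24 h after compound addition.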

[16] = read-out: urokinase plasminogen activator (uPA), PLAU (gene 5328); experiment: BSK_BE3C_uPA: BioMAP Diversity Plus: BE3C Assay for urokinase plasminogen activator (uPA) Biomarker Activity (AID 2283038); conditions: primary human bronchial epithelial cells; actives raise or lower the signal
Summary of the method: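 Bronchial epithelial cells (human, primary); chemical 24 h; uPA by ELISA; bidirectional fit vs DMSO. SRB (0.1%, after 10% TCA fixation, 560 nm) in parallel cultures for cytotoxicity.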

[17] = read-out: Urokinase-type plasminogen activator receptor (uPAR), PLAUR (gene 5329); experiment: BSK_BE3C_uPAR: BioMAP Diversity Plus: BE3C Assay for Urokinase-type plasminogen activator receptor (uPAR) Biomarker Activity (AID 2283039); conditions: primary human bronchial epithelial cells; actives raise or lower the signal
Summary of the method: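 Steps: dose human primary bronchial epithelial cells, incubate 24 h, measure uPAR by ELISA, then fit gain- or loss-of-signal response bidirectionally relative to DMSO.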

[18] = read-out: Interleukin-6 (IL6), IL6 (gene 3569); experiment: BSK_CASM3C_IL6: BioMAP Diversity Plus: CASM3C Assay for Interleukin-6 (IL6) Biomarker Activity for (AID 2283040); conditions: primary human coronary artery smooth muscle cells; actives raise or lower the signal
[19] = read-out: Tissue plasminogen activator (tPA), PLAT (gene 5327); experiment: BSK_BE3C_tPA: BioMAP Diversity Plus: BE3C Assay for Tissue plasminogen activator (tPA) Biomarker Activity (AID 2283041); conditions: primary human bronchial epithelial cells; actives raise or lower the signal
Summary of the method: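 Gain- or loss-of-signal in tPA, measured by ELISA, derived by bidirectional fitting against DMSO. Cells: human primary bronchial epithelial; read at 24 h after chemical dosing.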

Measured: AC50

OC[C@@H](O)[C@@H](O)[C@H](O)[C@H](O)CO
inactive: all assays above

FC(F)(F)C(F)(F)C(F)(F)C(F)(F)C(F)(F)C(F)(F)CCI
inactive: all assays above

C[Si]1(C)O[Si](C)(C)O[Si](C)(C)O[Si](C)(C)O1
inactive: all assays above

CN[C@H]1CC[C@@H](c2ccc(Cl)c(Cl)c2)c2ccc(S(N)(=O)=O)cc21
active: [1] 16 µM | [2] 31.8 µM | [3] 14.4 µM | [4] 9.02 µM | [5] 18.2 µM | [6] 34 µM | [7] 4.65 µM | [8] 20 µM | [9] 20 µM | [10] 31.4 µM | [11] 17.3 µM | [12] 37 µM | [13] 36.7 µM | [14] 31.1 µM | [15] 32.5 µM | [16] 31.1 µM | [17] 30.2 µM | [18] 33.1 µM | [19] 13 µM

Cc1ccc(C)c(C)c1
inactive: all assays above

Cc1ccccc1Cl
inactive: all assays above

CC=Cc1ccc(O)c(OC)c1
active: [11] 7.6 µM
inactive: all other assays above

CCOC(=O)CCC(=O)OCC
inactive: all assays above

Oc1ccc2c(c1)OC[C@@H](N1CCC(O)(c3ccc(F)cc3)CC1)[C@H]2O
inactive: all assays above
